In PubChem BioAssay AID1159580 (chemical genetic matrix, 2015):
The whole screen tested about 5,500 compounds, of which about 2,000 (36%) were called active. Not shown: some 18% with an inconclusive outcome. Rule as the data show it: active = normalized growth mostly below about 0.91 (no sharp cut-off); inconclusive = no clear call, values can overlap the other calls; inactive = mostly above about 0.92. The list shows a part of the results.

Experiment: chemical genetic growth profiling, strain panel (AID 1159580);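 also: tested at 20 µM; growth read once vehicle control cultures reached saturation at 30 °C; 1 = growth at the plate median or of vehicle wells; lower values mean less growth of the strain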
Settings: S. cerevisiae deletion strains, growth OD

Measured: normalized growth

CCO/C([O-])=N/c1c[n+](N2CCOCC2)no1
inactive: locus YAL040C, strain CLN3, hits give low values 0.99 | locus YCL061C, strain MRC1 (second series), hits give low values 0.99 | locus YDR363W, strain ESC2, hits give low values 1.02 | locus YER002W, strain NOP16, hits give low values 1 | locus YMR263W, strain SAP30, hits give low values 0.98 | locus YMR307W, strain GAS1, hits give low values 0.996 | locus YNL128W, strain TEP1, hits give low values 1.01 | locus YNL175C, strain NOP13, hits give low values 1 | locus YNL197C, strain WHI3, hits give low values 0.984 | locus YNL224C, strain SQS1, hits give low values 1.01 | locus YOR083W, strain WHI5 (second series), hits give low values 0.995 | locus YPL241C, strain CIN2, hits give low values 0.968

NC(=O)c1ncn(C2O[C@H](CO)[C@@H](O)[C@H]2O)c1N (some centres not stated)
inactive: locus YAL021C, strain ccr4, hits give low values 1.04 | locus YAL026C, strain drs2, hits give low values 1.03 | locus YAL030W, strain snc1, hits give low values 1.03 | locus YBL061C, strain skt5, hits give low values 1.04 | locus YBR009C, strain hhf1, hits give low values 1.07 | locus YBR023C, strain chs3, hits give low values 1.02 | locus YBR171W, strain sec66, hits give low values 1.05 | locus YBR231C, strain swc5, hits give low values 1.04 | locus YBR279W, strain paf1, hits give low values 1.02 | locus YCL011C, strain gbp2, hits give low values 1.04 | locus YCL016C, strain dcc1, hits give low values 1.03 | locus YCL061C, strain MRC1, hits give low values 1.04 | locus YCL069W, strain vba3, hits give low values 1.03 | locus YCR088W, strain abp1, hits give low values 1.03 | locus YDL005C, strain med2, hits give low values 1.04 | locus YDL040C, strain nat1, hits give low values 1.03 | locus YDR001C, strain nth1, hits give low values 1.03 | locus YDR069C, strain doa4, hits give low values 1.03 | locus YDR137W, strain rgp1, hits give low values 1.04 | locus YDR159W, strain sac3, hits give low values 1.05 | locus YDR195W, strain ref2 1.02 | locus YDR297W, strain sur2, hits give low values 1.03 | locus YDR334W, strain swr1, hits give low values 1.04 | locus YDR335W, strain msn5, hits give low values 1.03 | locus YDR392W, strain spt3, hits give low values 1 | locus YEL003W, strain gim4, hits give low values 1.03 | locus YEL037C, strain rad23, hits give low values 1.03 | locus YEL061C, strain CIN8 (second series), hits give low values 1.03 | locus YER015W, strain faa2, hits give low values 1.04 | locus YER016W, strain bim1, hits give low values 1.03 | locus YER111C, strain swi4, hits give low values 1.04 | locus YER155C, strain BEM2 (second series), hits give low values 1.06 | locus YFR010W, strain ubp6, hits give low values 1.04 | locus YGL167C, strain pmr1, hits give low values 1.04 | locus YGL173C, strain kem1, hits give low values 1.04 | locus YGL227W, strain vid30, hits give low values 1.04 | locus YGL240W, strain doc1, hits give low values 1.06 | locus YGL253W, strain hxk2, hits give low values 1.04 | locus YHR013C, strain ard1, hits give low values 1.03 | locus YHR027C, strain rpn1, hits give low values 1.03 | locus YHR030C, strain SLT2, hits give low values 0.991 | locus YHR079C, strain IRE1, hits give low values 1.01 | locus YHR142W, strain chs7, hits give low values 1.02 | locus YJL092W, strain hpr5, hits give low values 1.02 | locus YJL095W, strain BCK1 (second series), hits give low values 1.03 | locus YJL095W, strain BCK1, hits give low values 1.01 | locus YJL115W, strain asf1, hits give low values 1.03 | locus YJL129C, strain trk1, hits give low values 1.04 | locus YJL154C, strain vps35, hits give low values 1.02 | locus YJL164C, strain tpk1, hits give low values 1.02 | locus YJL166W, strain qcr8, hits give low values 1.05 | locus YJL187C, strain SWE1, hits give low values 1.03 | locus YJR066W, strain TOR1, hits give low values 0.949 | locus YKL160W, strain elf1, hits give low values 1.02 | locus YKR026C, strain gcn3, hits give low values 1.03 | locus YKR091W, strain srl3, hits give low values 1.03 | locus YLL001W, strain dnm1, hits give low values 1.04 | locus YLL026W, hits give low values 1.03 | locus YLL041C, strain sdh2, hits give low values 1.04 | locus YLR027C, strain aat2, hits give low values 1.03 | locus YLR113W, strain HOG1, hits give low values 0.993 | locus YLR221C, strain rsa3, hits give low values 1.03 | locus YLR258W, strain gsy2, hits give low values 1.04 | locus YLR262C, strain YPT6 (second series), hits give low values 1.05 | locus YLR320W, strain mms22, hits give low values 1.05 | locus YLR342W, strain FKS1, hits give low values 1.05 | locus YLR357W, strain rsc2, hits give low values 1.08 | locus YLR370C, strain arc18, hits give low values 1.05 | locus YLR384C, strain iki3, hits give low values 1.04 | locus YML120C, strain ndi1, hits give low values 1.01 | locus YMR058W, strain fet3, hits give low values 1.03 | locus YMR125W, strain sto1, hits give low values 1.04 | locus YMR129W, hits give low values 1.03 | locus YMR205C, strain PFK2, hits give low values 1.07 | locus YMR231W, strain pep5, hits give low values 1.03 | locus YNL071W, strain lat1, hits give low values 1.04 | locus YNL183C, strain NPR1, hits give low values 0.965 | locus YNL209W, strain ssb2, hits give low values 1.04 | locus YNL248C, strain rpa49, hits give low values 1.03 | locus YNL322C, strain KRE1 (second series), hits give low values 1.03 | locus YNR049C, strain mso1, hits give low values 1.04 | locus YOR001W, strain rrp6, hits give low values 1.02 | locus YOR070C, strain gyp1, hits give low values 1.03 | locus YOR080W, strain dia2, hits give low values 1.05 | locus YOR083W, strain WHI5, hits give low values 1.02 | locus YOR106W, strain vam3, hits give low values 1.03 | locus YOR231W, strain MKK1, hits give low values 1.01 | locus YOR265W, strain rbl2, hits give low values 1.04 | locus YOR270C, strain vph1, hits give low values 1.05 | locus YOR290C, strain snf2, hits give low values 0.974 | locus YPL051W, strain arl3, hits give low values 1.01 | locus YPL078C, strain atp4, hits give low values 1.03 | locus YPL106C, strain sse1, hits give low values 1.08 | locus YPL240C, strain hsp82, hits give low values 1.03 | locus YPL256C, strain CLN2, hits give low values 0.982
